Source: PubChem BioAssay (NCATS)
A number with no mark means an inactive call. For part of these data: Measured potencies and affinities stand elsewhere. The source made the active and inactive calls. No rule for the calls is given here.

Key:
[1] = Ebola virus entry assay, green fluorescence channel
[2] = Ebola virus entry assay, blue channel fluorescence
[3] = Ebola virus entry assay, ratio channel
[4] = Ebola virus entry assay, reporter ratio channel; Channel type: primary
For efficacy in this document: 0% is about no effect.

In the case of `O=C(c1ccc(F)cc1)C1CCN(CCn2c(=S)[nH]c3ccccc3c2=O)CC1`, the efficacy [1] is reported as 48.9%, the AC50 [2] is reported as 35.5 µM (active) and the AC50 [3] is reported as 17.8 µM (active). For the same molecule, the AC50 [4] was 17.8 µM (active).
With `COC(=O)C1=C(C)NC(C)=C(C(=O)OCCN2CCN(C(c3ccccc3)c3ccccc3)CC2)C1c1cccc([N+](=O)[O-])c1` (configuration not stated) the efficacy [1] was 60.1%, the AC50 [2] was 15.8 µM (active) and the AC50 [3] was 10 µM (active). The AC50 [4] was 10 µM (active).
For `CCOC(=O)Cn1cccc1-c1nc(-c2ccc(OC)cc2)c(-c2ccc(OC)cc2)s1`, the efficacy [1] was 34.5%, the AC50 [2] was 0.708 µM (active) and the AC50 [3] was 0.708 µM (active). The AC50 [4] was 0.708 µM (active).
For `COC(=O)C1=C(C)NC(C)=C(C(=O)OCCCN2CCC(c3ccccc3)(c3ccccc3)CC2)C1c1cccc([N+](=O)[O-])c1` (configuration not stated), the efficacy [1] was -179%, the AC50 [2] was 2.82 µM (active) and the AC50 [3] was 2.51 µM (active). The AC50 [4] was 2.51 µM (active).
For `CCCCCCCCCCCCCCNCCO`, the efficacy [1] was 123%, the AC50 [2] was 15.8 µM (active) and the AC50 [3] was 12.6 µM (active). For the same molecule, the AC50 [4] was 12.6 µM (active).
In the case of `C[C@@H](CN(C)C)CN1c2ccccc2Sc2ccccc21`, the efficacy [1] is reported as 66.9%, the AC50 [2] is reported as 8.91 µM (active) and the AC50 [3] is reported as 10 µM (active). For the same molecule, the AC50 [4] was 10 µM (active).
With `CC(C)N=C(N)/N=C(\N)Nc1ccc(Cl)cc1` the efficacy [1] was 78.8%, the AC50 [2] was 39.8 µM (active) and the outcome [3] was “inactive”. The AC50 [4] was 39.8 µM (active).
For `COc1cc(N)c(Cl)cc1C(=O)NC1CCN(Cc2ccccc2)CC1`, the efficacy [1] was 43.1%, the AC50 [2] was 31.6 µM (active) and the outcome [3] was “inactive”. For the same molecule, the AC50 [4] was 39.8 µM (active).
For `Cc1c(C(=O)NN2CCCCC2)nn(-c2ccc(Cl)cc2Cl)c1-c1ccc(Cl)cc1`, the efficacy [1] was 55.3%, the AC50 [2] was 14.1 µM (active) and the AC50 [3] was 11.2 µM (active). For the same molecule, the AC50 [4] was 11.2 µM (active).
In the case of `C[C@@H]1C[C@H]2[C@@H]3C[C@H](F)C4=CC(=O)C(Cl)=C[C@]4(C)[C@@]3(F)[C@@H](O)C[C@]2(C)[C@@]1(O)C(=O)CO`, the efficacy [1] is reported as 76%, the AC50 [2] is reported as 39.8 µM (active) and the outcome [3] is reported as “inactive”. For the same molecule, the AC50 [4] was 39.8 µM (active).
With `CCO[C@@H]1O[C@H](C(COCc2ccccc2)OCc2ccccc2)[C@H](OCc2ccccc2)[C@H]1O` (some centres not stated) the efficacy [1] was 70%, the AC50 [2] was 31.6 µM (active) and the AC50 [3] was 15.8 µM (active). The AC50 [4] was 15.8 µM (active).
For `O=C(CCCN1CC=C(n2c(=O)[nH]c3ccccc32)CC1)c1ccc(F)cc1`, the efficacy [1] was 51%, the AC50 [2] was 17.8 µM (active) and the AC50 [3] was 17.8 µM (active). For the same molecule, the AC50 [4] was 17.8 µM (active).
With `O=C(CCCN1CCC(O)(c2cccc(C(F)(F)F)c2)CC1)c1ccc(F)cc1` the efficacy [1] was 61.9%, the AC50 [2] was 25.1 µM (active) and the AC50 [3] was 20 µM (active). For the same molecule, the AC50 [4] was 20 µM (active).
In the case of `Cc1nc2ccccc2n1Cc1ccc(Cl)cc1`, the efficacy [1] is reported as 42.7%, the outcome [2] is reported as “inactive” and the outcome [3] is reported as “inactive”. For the same molecule, the outcome [4] was “inactive”.
For `CCOc1ccc(Cc2nccc3cc(OCC)c(OCC)cc23)cc1OCC`, the efficacy [1] was 94.1%, the AC50 [2] was 39.8 µM (active) and the outcome [3] was “inactive”. The AC50 [4] was 39.8 µM (active).
With `O=C(CCC1CCN(Cc2ccccc2)CC1)c1ccc2c(c1)NCCCC2` the efficacy [1] was 114%, the AC50 [2] was 7.08 µM (active) and the AC50 [3] was 7.08 µM (active). For the same molecule, the AC50 [4] was 7.08 µM (active).
With `CCCCc1ccc2nc(NC(=O)OC)[nH]c2c1` the efficacy [1] was 19%, the AC50 [2] was 15.8 µM (active) and the outcome [3] was “inactive”. For the same molecule, the outcome [4] was “inactive”.
In the case of `CN1CCC(=C2c3ccccc3CCc3cccnc32)CC1`, the efficacy [1] is reported as 39.6%, the AC50 [2] is reported as 22.4 µM (active) and the AC50 [3] is reported as 31.6 µM (active). For the same molecule, the AC50 [4] was 31.6 µM (active).
